# KB-V1 cytotox – qHTS assay for MDR1-selective chemotherapeutics: Primary screen using the drug-selected MDR subline cells KB-V1; 400,000 tested, 3.4% active; KB-V1 MDR cells viability, CellTiter-Glo, 72 h; Potency, µM (top dose mostly 46.1 µM), actives largely listed as cytotoxic; note: % is set by controls: 0 for no effect and ±100 for the full control effect; nearly all actives have a fitted effect of over 60% in size
#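 KB-V1 cells (P-gp-expressing MDR subline of KB-3-1) in phenol-red-free DMEM with 10% FBS were exposed to library compounds over a concentration series for 72 h at 37 degrees C. Viability read by CellTiter-Glo luminescence; concentration-effect curves fitted after normalization.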
# PINK1 expr mod – A Quantitative High throughput Screen to Identify Chemical Modulators of PINK1 Expression; Potency, µM (top dose mostly 76.6 µM), for the others: at the top dose activation (PINK1 increase), usual class: activators; 410,000 tested, 0.2% active; PINK1 immunofluorescence, high-content cytometry, 24 h; active = well fitted activation curve with a large enough effect; inconclusive = small, poorly fitted or top-dose-only effect; cell line not stated here; note: % of control where 0% means no effect; nearly all actives have a fitted effect of over 65% in size
#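 Compound titrations (5 concentrations, 24 h) on a stable cell line; DMSO and CCCP controls. Endpoint: fixed-cell PINK1 immunofluorescence with mitochondrial, cell and nuclear markers, scanned by microplate cytometer.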
# KB-3-1 cytotox – qHTS assay for MDR1-selective chemotherapeutics: Primary screen using the parental adenocarcinoma cell KB-3-1; Potency, µM (doses to about 46.1 µM), usual class: cytotoxic; AID 1347075, 2019; 400,000 tested, 1.4% active; KB-3-1 viability, CellTiter-Glo ATP luminescence, 72 h; note: % is set by controls: 0 for no effect and ±100 for the full control effect; nearly all actives have a fitted effect of over 60% in size
#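 Viability of parental KB-3-1 cells, measured by CellTiter-Glo luminescence, followed a 72 h incubation at 37 °C with pinned compounds in phenol-red-free DMEM containing 10% FBS.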
# MCF10A rereplic – A quantitative high throughput screen for small molecules that induce DNA re-replication in MCF 10a normal breast cells; MCF 10A DNA re-replication, Hoechst nuclear intensity, 48 h; AID 624296, 2012; Potency, µM (top dose mostly 46.1 µM), for the others: top-dose activity, positive = re-replication, hits mostly activators; 350,000 tested, 2.9% active; note: % of control where 0% means no effect; nearly all actives have a fitted effect of over 50% in size
# SW480 rereplic – A quantitative high throughput screen for small molecules that induce DNA re-replication in SW480 colon adenocarcinoma cells; SW480 DNA re-replication, Hoechst DNA content imaging, 48 h; Potency, µM (titrated, usually from 46.1 µM), without a hit: at the highest dose re-replication activation, most hits filed as activators; 340,000 tested, 1.8% active; AID 624297, 2012; note: % of control where 0% means no effect; nearly all actives have a fitted effect of over 55% in size
#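 First, 250 cells per well were seeded. Next, compound or vehicle (23 nL) was pinned in, plates sat 48 hr at 37 C. Finally Hoechst was added for 40 min before fluorescence scanning.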
# PTAP TSG101 blk – qHTS Assay for Iinhibitors of HIV-1 Budding by Blocking the Interaction of PTAP/TSG101. Potency, µM (doses to about 115 µM), for inactives: at the top dose activity change, negative = inhibition, hits mostly inhibitors. 340,000 tested, under 10 active. Tumor susceptibility gene 101 protein (Homo sapiens), Q99816. Fluorescence polarization, FITC-PTAP peptide / Tsg101 binding. AID 493005, 2010; active = well fitted inhibition curve with a large enough effect in the main read-out, with a control signal flat, not every such curve was filed as active; inconclusive = small, poorly fitted or top-dose-only effect, or effect the other way, or a change in a side signal; inactive = no such curve, though single readings can be large or run the other way; note: % of control where 0% means no effect
# Target sequence (Q99816 whole entry, looked up): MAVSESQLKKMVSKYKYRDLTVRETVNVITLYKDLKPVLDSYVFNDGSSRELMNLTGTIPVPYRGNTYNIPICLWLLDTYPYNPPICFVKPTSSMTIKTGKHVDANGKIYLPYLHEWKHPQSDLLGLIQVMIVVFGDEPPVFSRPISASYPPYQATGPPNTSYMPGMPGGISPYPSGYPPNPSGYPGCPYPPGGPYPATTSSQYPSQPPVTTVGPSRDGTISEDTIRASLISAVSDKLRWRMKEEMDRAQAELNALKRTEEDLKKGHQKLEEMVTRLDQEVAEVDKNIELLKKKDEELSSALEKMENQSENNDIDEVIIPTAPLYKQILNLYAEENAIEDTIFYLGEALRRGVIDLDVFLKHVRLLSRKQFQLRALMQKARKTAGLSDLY
#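 Steps: Tsg101 binding domain dispensed (10 uM final), compounds pinned in DMSO, FITC-labeled PTAP-motif peptide added (50 nM final); after 20 min binding at room temperature, polarization measured.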
# Active calls of the source: *; i = inactive; ? = inconclusive; / = no result shown; [ ] = another dose, or the depositor's remark. An excerpt weighted towards active compounds, which were near 6.8% of everything screened. Unless noted, calls come from the whole dose curve; as a rule, active = well fitted curve in the direction sought with a large enough effect; inconclusive = small, poorly fitted or top-dose-only effect, or another doubt; inactive = no such curve, though single readings can be large; an effect the other way counts as inactive or inconclusive. Potency is the fitted concentration of half-maximal effect.
SMILES,KB-V1 cytotox,PINK1 expr mod,KB-3-1 cytotox,MCF10A rereplic,SW480 rereplic,PTAP TSG101 blk
CCc1ccc(S(=O)(=O)/N=C2\C=C(Nc3cccc(C(=O)O)c3)C(=O)c3ccccc32)cc1,i,-2%,i,?,115%,-5%
O=C(CSc1ncnc2c1cnn2-c1ccccc1)Nc1ccc2c(c1)OCO2,i,6%,i,15µM*,11%,-1%
Cc1cnc(N2CCC(C(N)=O)CC2)nc1-c1cccc(N(C)C)c1,i,/,i,/,/,/
COc1ccc(NC(=S)Nc2cccc3cnccc23)cc1,i,1%,i,13%,-4%,-1%
CCCCCc1cc(O)c2c(C)cc(=O)oc2c1,?,11µM*,?,?,-2%,41%
Cc1csc(NC(=O)c2cc3c(C)nn(Cc4ccccc4Cl)c3s2)n1,i,9%,i,10µM*,?,-6%
Nc1c(-c2ccccc2)cnc2c(-c3ccccc3)cnn12,i,3%,i,3%,6%,-5%
CCOc1ccccc1Nc1cc(C)nc2ccc(C)cc12,12µM*,?,?,?,-3%,-1%
CC1=C[C@@H](O)CC(C)(C)[C@@H]1/C=C/C(C)=C/C=C/C(C)=C/C=C/C=C(C)/C=C/C=C(C)/C=C/C1=C(C)C[C@H](O)CC1(C)C,/,/,/,30µM*,?,/
COc1ccc(CCNC(=O)c2cc(-c3ccc(C)cc3)nc3n[nH]c(-c4ccc(F)cc4)c23)cc1OC,i,1%,i,/,/,/
CCc1ccc2nc(SCC(=O)Nc3ccccc3N3CCOCC3)c(C#N)cc2c1,5.8µM*,4%,5.2µM*,3.7µM*,3.7µM*,-6%
CCSc1nc2c(c(=O)[nH]c(=O)n2C)n1CC(O)COc1ccccc1C (centres undefined),18µM*,-6%[38.3 µM],i,?,-8%,-8%
CC(NC(=O)c1cc2c(=O)n3ccccc3nc2n(CC2CCCO2)c1=N)c1ccccc1 (centres undefined),?,0%,i,5.8µM*,6.5µM*,-1%
Cc1ccc(-c2cc3ncc4c(n3n2)-c2ccccc2OC4)cc1,i,1%,i,/,/,/
C=C(C)C(=O)Oc1ccc(N=Nc2ccc(C)cc2)ccc1=O,?,?,i,16µM*,?,-5%
CCNc1ccc(/C=C/c2ccnc3ccccc23)cc1,i,3%,?,/,/,/
Cc1c(C(=O)N2CCCC2)sc2ncnc(NCCN(C)C)c12,/,1%,/,/,/,/
O=C(CCl)Nc1cccc(S(=O)(=O)NC2=NCCC2)c1,i,3%,18µM*,?,?,-5%
CCOC(=O)CCS(=O)(=O)c1nc(-c2ccccc2)cc(C(F)(F)F)n1,i,0%,?,?,27%,-2%
O=C(NCC(c1cccnc1)N1CCN(c2ccccc2)CC1)OCc1ccccc1 (centres undefined),2.6µM*,-2%,i,15%,-4%,-2%
CC(Sc1nc2cc([N+](=O)[O-])ccc2n1-c1ccc(F)cc1)C(=O)NCc1ccc2c(c1)OCO2 (centres undefined),5.8µM*,0%,i,14%,3%,-3%
CC(C)(C)C(=O)C(Oc1ccc(Cl)cc1)n1ccnc1 (centres undefined),/,/,/,8%,10%,/
CN1CCN(c2cc(-c3ccc4ccccc4c3)nc3ccnn23)CC1,i,45µM*,i,/,/,/
Cc1ccnc(N2CCCC(C(=O)Nc3nnc(C)s3)C2)n1 (centres undefined),i,-1%[38.3 µM],i,-5%,4%,-6%
CCOC(=O)c1c(C)oc2nc(C)nc(NCC3CCN(Cc4cccc(Cl)c4)CC3)c12,i,3%,i,/,/,/
SMILES,KB-V1 cytotox,PINK1 expr mod,KB-3-1 cytotox,MCF10A rereplic,SW480 rereplic,PTAP TSG101 blk
C=CCOc1nc2c(c(=O)n(Cc3ccc(Cl)c(Cl)c3)c(=O)n2C)n1C,?,0%,i,?,1%,0%
O=C(CN1CCCc2ccccc21)N/N=C/c1ccc(F)cc1F,i,6%,i,?,-3%,1%
Cc1cc(CNC(=O)c2cnn(-c3ncc4c(n3)-c3ccccc3CC4)c2C2CC2)on1,/,2%,/,/,/,/
Cc1cc(C(=O)COc2ccccc2C(N)=O)c(C)n1C1CC1,i,2%,i,0.58µM*,-8%,-6%
CC1=C(c2ccc(C)c(C)c2)S(=O)(=O)N=C1N1CCC(C(=O)N2CCC(C)CC2)CC1,i,6%,i,/,/,/
COc1ccc(-n2nc(C(=O)NCC(=O)NC(C)C)c3ccccc3c2=O)cc1Cl,i,0%,i,3%,-56%,-2%
COC(=O)c1cn(NC(=O)c2cc([N+](=O)[O-])ccc2F)c(=O)c2ccccc12,12µM*,0%,?,4.6µM*,?,-4%
N#C/C(=C(/O)c1ccc(C(=O)c2ccccc2)cc1)c1nc2ccccc2[nH]1,i,3%,i,22%,23µM*,-3%
COc1cc(CCC(=O)OCC(=O)Nc2ccc(C(N)=O)cc2)cc(OC)c1OC,i,-1%,i,-4%,-4%,-4%
CCOc1ccc(NC(=O)C2CCN(c3nnnn3-c3ccccc3)CC2)cc1,8.2µM*,-3%,i,3%,-2%,-8%
CCOc1ccc(C(=O)OCCN(CC)CC)cc1,i,-1%,i,16%,-11%,-2%
S=c1[nH]cc(Oc2ccc(Cl)cc2Cl)c(=S)[nH]1,?,29%,i,16µM*,?,-13%
CCOc1ccc2nc(N(CCCN(C)C)C(=O)c3ccc4c(c3)CCCC4)sc2c1,i,-2%,21µM*,?,?,-2%
CCCCn1cnc2c(SCc3ccccc3Cl)nc(N)nc21,i,17%,i,16µM*,?,-2%
Cn1c(=N)c(S(=O)(=O)c2ccccc2)cc2c(=O)n3ccccc3nc21,i,9%,i,18µM*,?,-3%
Cc1ccc(SCC(=O)OCC(=O)N(CCC#N)c2ccccc2)cc1C,i,0%,?,0%,-6%,-2%

# High-throughput results from PubChem BioAssay.
